Laboratory results as given in article PMC7862700, “An all-to-all approach to the identification of sequence-specific readers for epigenetic DNA modifications on cytosine”.

What was measured:
Assay in all cases: DAPPL (digital affinity profiling via proximity ligation, sequencing); 10 mM Tris-HCl pH 7.5, 50 mM NaCl, 1 mM DTT, 4% glycerol, room temperature, 30 min; GST-TFs on glutathione beads, 16-mer random dsDNA library, 0.1% formaldehyde crosslink after washing; high values mean tight binding
[1] = molecular target: T1, FLI1 (Homo sapiens, UniProt Q01543 1-452); settings: protein: recombinant; tags: N-terminal GST; dsDNA, one strand shown
T1 sequence: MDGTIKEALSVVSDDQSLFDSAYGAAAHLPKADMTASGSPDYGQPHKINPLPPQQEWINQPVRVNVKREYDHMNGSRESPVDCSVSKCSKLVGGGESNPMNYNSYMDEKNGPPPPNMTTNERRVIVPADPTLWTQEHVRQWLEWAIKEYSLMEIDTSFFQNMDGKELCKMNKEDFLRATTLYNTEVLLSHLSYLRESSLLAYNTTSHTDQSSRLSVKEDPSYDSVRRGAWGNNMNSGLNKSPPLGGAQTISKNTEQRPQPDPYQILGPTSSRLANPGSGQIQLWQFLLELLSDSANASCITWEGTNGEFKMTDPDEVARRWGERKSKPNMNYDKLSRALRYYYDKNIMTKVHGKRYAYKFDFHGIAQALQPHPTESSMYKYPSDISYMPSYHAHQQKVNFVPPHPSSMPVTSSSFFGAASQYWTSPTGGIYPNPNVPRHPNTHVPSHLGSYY
Summary of the method: (§1)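 Human transcription factors fused to GST were expressed in yeast, captured on glutathione beads, given DNA barcodes and pooled with a GST-only negative control. Pools were incubated with 200 nmole of a 16-mer random double-stranded DNA library in Tris/NaCl/DTT/glycerol buffer at room temperature for 30 min. They were then washed, crosslinked with 0.1% formaldehyde, proximity-ligated (BsaI/T4 ligase, 1 h, 37 °C), PCR-amplified and sequenced on an Illumina NextSeq500. Binding signal is each 6-mer's read frequency for a factor divided by its frequency for the GST control.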

[2] = molecular target: T2, ELK1 (Homo sapiens, UniProt P19419 1-428); settings: protein: recombinant; tags: N-terminal GST; dsDNA, one strand shown
T2 sequence: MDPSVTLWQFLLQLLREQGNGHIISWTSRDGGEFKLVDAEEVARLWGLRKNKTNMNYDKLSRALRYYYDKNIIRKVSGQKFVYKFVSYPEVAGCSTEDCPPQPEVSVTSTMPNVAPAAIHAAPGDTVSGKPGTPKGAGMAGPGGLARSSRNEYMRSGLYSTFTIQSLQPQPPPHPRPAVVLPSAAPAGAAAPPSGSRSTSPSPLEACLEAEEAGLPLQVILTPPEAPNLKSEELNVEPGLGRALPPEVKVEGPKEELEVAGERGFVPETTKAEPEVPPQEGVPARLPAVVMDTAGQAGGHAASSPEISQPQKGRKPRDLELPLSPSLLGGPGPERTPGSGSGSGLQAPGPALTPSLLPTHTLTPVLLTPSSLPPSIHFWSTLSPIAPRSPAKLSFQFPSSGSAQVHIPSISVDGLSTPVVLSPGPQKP
Summary of the method: as §1

[3] = molecular target: T3, GABPA (Homo sapiens, UniProt Q06546 1-454); settings: protein: recombinant; tags: N-terminal GST; dsDNA, one strand shown
T3 sequence: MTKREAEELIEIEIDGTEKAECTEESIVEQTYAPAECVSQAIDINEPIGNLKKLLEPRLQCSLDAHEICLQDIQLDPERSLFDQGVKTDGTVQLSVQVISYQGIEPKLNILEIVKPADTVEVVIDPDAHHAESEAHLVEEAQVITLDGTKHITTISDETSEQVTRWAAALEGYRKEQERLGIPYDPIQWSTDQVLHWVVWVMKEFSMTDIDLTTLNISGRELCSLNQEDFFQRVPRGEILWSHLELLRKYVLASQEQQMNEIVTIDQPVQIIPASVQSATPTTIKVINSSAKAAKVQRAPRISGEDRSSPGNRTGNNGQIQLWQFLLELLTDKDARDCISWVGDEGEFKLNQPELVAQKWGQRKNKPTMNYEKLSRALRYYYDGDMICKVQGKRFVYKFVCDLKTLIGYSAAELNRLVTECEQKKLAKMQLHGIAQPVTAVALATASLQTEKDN
Summary of the method: as §1

[4] = molecular target: T4, ERG (Homo sapiens, UniProt P11308 1-479); settings: protein: recombinant; tags: N-terminal GST; dsDNA, one strand shown
T4 sequence: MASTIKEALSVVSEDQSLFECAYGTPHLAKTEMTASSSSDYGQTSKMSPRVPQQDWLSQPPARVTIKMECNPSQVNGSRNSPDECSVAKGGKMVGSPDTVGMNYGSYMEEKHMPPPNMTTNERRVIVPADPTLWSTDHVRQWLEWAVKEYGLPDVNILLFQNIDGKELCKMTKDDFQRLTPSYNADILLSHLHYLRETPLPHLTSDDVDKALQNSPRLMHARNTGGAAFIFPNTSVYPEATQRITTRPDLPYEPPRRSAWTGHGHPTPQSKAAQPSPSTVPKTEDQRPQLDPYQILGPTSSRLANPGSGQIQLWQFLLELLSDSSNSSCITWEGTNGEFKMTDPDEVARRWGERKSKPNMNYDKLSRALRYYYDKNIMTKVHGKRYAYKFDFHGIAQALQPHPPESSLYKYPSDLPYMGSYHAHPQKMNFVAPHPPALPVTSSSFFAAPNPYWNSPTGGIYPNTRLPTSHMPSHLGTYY
Summary of the method: as §1

[5] = molecular target: ELF1 (Homo sapiens, UniProt P32519 1-619); settings: protein: recombinant; tags: N-terminal GST; dsDNA, one strand shown
Chain of ELF1 (P32519 whole entry): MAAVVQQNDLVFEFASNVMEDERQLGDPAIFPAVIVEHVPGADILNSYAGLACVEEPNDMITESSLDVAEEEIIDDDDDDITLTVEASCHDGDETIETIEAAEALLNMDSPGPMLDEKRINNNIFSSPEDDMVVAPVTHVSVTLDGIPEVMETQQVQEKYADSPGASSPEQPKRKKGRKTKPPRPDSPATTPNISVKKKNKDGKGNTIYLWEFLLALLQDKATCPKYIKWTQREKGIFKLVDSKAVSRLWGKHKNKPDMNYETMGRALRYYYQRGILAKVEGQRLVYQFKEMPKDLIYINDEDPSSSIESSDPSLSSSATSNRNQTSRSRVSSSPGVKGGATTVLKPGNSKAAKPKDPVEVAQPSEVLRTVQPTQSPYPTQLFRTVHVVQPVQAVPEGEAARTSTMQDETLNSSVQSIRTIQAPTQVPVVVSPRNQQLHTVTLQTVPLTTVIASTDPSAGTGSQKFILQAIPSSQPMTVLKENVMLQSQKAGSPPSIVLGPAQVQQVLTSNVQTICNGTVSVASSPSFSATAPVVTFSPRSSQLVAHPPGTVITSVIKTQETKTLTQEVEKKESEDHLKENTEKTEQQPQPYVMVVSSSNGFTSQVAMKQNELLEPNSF
Summary of the method: as §1

[6] = molecular target: T5, EHF (Homo sapiens, UniProt Q9NZC4 1-300); settings: protein: recombinant; tags: N-terminal GST; dsDNA, one strand shown
T5 sequence: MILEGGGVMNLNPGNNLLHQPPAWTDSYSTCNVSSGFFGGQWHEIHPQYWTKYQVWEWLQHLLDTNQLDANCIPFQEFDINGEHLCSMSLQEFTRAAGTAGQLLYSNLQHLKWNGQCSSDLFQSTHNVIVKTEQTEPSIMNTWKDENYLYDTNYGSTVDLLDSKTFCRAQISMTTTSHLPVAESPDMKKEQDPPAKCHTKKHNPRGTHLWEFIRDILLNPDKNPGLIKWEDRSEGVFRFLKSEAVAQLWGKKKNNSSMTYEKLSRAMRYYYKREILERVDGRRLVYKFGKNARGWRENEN
Summary of the method: as §1

[7] = molecular target: SPI1 (Homo sapiens, UniProt P17947 1-270); settings: protein: recombinant; tags: N-terminal GST; dsDNA, one strand shown
Summary of the method: as §1

[8] = molecular target: SPIB (Homo sapiens, UniProt Q01892 1-262); settings: protein: recombinant; tags: N-terminal GST; dsDNA, one strand shown
Chain of SPIB (Q01892 whole entry): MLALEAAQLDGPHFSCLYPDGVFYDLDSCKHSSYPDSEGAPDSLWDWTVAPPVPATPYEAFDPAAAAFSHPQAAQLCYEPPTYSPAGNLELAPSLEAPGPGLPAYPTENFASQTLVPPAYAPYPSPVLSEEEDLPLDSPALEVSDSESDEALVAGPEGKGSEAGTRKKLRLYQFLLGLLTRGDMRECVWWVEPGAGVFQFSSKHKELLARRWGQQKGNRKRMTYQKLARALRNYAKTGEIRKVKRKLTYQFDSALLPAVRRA
Summary of the method: as §1

[9] = molecular target: T6, ELK3 (Homo sapiens, UniProt P41970 1-407); settings: protein: recombinant; tags: N-terminal GST; dsDNA, one strand shown
T6 sequence: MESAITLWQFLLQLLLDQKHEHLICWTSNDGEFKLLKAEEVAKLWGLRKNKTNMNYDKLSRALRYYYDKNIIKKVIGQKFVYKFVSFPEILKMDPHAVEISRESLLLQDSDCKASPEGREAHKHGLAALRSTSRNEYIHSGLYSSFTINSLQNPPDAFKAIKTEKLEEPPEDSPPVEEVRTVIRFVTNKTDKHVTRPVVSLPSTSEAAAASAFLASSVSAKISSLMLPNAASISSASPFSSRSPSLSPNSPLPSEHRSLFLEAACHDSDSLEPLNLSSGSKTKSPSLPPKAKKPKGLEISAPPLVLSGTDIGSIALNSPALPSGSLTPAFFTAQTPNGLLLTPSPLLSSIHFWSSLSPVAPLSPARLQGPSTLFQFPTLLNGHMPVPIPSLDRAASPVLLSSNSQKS
Summary of the method: as §1

[10] = molecular target: T7, FEV (Homo sapiens, UniProt Q99581 1-238); settings: protein: recombinant; tags: N-terminal GST; dsDNA, one strand shown
T7 sequence: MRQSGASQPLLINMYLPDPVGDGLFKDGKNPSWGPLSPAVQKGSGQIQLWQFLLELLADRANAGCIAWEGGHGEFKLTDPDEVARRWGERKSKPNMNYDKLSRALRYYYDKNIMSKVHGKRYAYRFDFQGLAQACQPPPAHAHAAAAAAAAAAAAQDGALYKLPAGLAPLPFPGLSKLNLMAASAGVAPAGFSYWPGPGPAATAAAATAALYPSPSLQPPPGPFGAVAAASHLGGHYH
Summary of the method: as §1

[11] = molecular target: ETV5 (Homo sapiens, UniProt P41161 1-510); settings: protein: recombinant; tags: N-terminal GST; dsDNA, one strand shown
Chain of ETV5 (P41161 whole entry): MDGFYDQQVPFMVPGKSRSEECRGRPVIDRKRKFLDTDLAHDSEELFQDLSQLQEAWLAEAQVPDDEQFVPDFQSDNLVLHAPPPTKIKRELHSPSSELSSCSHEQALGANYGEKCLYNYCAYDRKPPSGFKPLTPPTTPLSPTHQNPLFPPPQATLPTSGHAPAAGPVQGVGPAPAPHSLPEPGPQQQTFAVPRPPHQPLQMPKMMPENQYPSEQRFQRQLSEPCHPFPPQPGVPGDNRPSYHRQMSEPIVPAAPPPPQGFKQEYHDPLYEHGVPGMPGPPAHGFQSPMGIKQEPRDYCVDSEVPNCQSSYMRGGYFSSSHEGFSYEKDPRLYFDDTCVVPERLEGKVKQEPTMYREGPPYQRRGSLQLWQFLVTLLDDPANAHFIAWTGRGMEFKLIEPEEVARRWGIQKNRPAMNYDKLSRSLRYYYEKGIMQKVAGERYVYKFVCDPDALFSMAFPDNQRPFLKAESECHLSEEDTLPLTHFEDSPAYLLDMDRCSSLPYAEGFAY
Summary of the method: as §1

[12] = molecular target: HSF1 (Homo sapiens, UniProt Q00613 1-529); settings: protein: recombinant; tags: N-terminal GST; chain copies: 3; dsDNA, one strand shown
Chain of HSF1 (Q00613 whole entry): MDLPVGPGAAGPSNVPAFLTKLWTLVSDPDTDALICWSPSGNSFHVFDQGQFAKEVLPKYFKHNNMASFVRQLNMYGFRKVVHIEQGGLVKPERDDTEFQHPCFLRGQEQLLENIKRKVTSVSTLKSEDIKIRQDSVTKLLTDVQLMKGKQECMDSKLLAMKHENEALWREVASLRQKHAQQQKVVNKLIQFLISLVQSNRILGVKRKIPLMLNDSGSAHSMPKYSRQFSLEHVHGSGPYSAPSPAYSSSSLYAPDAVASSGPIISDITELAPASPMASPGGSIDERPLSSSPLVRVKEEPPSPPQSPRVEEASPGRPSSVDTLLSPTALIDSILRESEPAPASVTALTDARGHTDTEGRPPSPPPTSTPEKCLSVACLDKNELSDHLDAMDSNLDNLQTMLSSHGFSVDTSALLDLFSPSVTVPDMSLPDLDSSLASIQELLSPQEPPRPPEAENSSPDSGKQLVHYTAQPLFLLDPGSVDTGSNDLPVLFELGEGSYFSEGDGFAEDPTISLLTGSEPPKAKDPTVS
Summary of the method: as §1

[13] = molecular target: T8, SPIC (Homo sapiens, UniProt Q8N5J4 1-248); settings: protein: recombinant; tags: N-terminal GST; dsDNA, one strand shown
T8 sequence: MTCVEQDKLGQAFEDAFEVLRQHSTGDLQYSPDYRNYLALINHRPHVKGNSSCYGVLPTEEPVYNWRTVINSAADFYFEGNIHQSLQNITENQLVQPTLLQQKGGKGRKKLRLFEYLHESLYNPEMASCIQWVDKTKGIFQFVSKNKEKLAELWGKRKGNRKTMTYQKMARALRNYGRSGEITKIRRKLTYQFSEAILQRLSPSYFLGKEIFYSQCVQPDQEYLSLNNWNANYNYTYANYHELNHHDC
Summary of the method: as §1

[14] = molecular target: ELF4 (Homo sapiens, UniProt Q99607 1-663); settings: protein: recombinant; tags: N-terminal GST; dsDNA, one strand shown
Chain of ELF4 (Q99607 whole entry): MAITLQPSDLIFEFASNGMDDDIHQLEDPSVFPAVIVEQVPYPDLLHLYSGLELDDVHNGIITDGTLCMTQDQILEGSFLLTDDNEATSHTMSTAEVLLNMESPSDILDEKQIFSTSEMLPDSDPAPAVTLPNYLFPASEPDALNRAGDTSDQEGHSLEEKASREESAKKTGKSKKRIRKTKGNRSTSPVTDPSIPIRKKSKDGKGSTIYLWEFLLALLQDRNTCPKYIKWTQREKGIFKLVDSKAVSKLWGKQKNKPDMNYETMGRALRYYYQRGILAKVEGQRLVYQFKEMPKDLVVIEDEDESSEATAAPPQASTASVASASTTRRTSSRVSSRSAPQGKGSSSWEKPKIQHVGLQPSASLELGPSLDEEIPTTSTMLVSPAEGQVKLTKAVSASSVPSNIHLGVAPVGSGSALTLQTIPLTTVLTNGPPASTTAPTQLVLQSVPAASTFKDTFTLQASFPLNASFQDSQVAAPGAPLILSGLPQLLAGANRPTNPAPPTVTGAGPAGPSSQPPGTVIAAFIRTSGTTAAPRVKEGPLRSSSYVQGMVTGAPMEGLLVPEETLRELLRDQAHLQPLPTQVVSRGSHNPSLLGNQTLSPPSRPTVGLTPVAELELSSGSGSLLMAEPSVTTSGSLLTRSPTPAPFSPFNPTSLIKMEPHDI
Summary of the method: as §1

[15] = molecular target: T9, ELK4 (Homo sapiens, UniProt P28324-2 1-405); settings: protein: recombinant; tags: N-terminal GST; dsDNA, one strand shown
T9 sequence: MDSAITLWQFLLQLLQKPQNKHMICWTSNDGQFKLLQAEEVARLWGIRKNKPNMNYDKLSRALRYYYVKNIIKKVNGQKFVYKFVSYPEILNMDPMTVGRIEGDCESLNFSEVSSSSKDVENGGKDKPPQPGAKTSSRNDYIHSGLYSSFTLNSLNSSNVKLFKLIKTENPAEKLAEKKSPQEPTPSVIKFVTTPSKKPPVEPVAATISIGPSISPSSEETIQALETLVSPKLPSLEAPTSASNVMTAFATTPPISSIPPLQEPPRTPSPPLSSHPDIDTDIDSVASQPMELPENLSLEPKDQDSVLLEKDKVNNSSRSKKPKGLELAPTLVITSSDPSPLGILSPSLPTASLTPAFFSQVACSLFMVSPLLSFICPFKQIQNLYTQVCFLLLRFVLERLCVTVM
Summary of the method: as §1

[16] = molecular target: T10, ETV2 (Homo sapiens, UniProt O00321 1-342); settings: protein: recombinant; tags: N-terminal GST; dsDNA, one strand shown
T10 sequence: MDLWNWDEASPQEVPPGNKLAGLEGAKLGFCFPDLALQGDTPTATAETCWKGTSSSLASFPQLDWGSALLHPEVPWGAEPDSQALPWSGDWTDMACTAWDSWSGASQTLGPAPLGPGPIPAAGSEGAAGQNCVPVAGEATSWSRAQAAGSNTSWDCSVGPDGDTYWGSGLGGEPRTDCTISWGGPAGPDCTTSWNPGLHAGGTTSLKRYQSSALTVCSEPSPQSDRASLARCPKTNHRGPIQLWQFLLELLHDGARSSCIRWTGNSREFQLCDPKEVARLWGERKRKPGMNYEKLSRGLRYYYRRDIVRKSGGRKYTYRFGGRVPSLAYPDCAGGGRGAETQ
Summary of the method: as §1

[17] = molecular target: T11, ELF3 (Homo sapiens, UniProt P78545 1-371); settings: protein: recombinant; tags: N-terminal GST; dsDNA, one strand shown
T11 sequence: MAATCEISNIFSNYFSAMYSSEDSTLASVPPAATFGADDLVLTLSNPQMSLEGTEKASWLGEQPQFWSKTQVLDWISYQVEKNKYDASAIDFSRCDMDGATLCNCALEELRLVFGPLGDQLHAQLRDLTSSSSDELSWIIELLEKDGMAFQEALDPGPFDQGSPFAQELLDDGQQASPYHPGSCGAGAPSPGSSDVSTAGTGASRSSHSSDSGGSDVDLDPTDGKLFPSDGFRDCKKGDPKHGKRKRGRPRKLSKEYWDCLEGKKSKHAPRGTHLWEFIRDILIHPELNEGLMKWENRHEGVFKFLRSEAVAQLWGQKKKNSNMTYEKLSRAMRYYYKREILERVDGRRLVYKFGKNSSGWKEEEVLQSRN
Summary of the method: as §1

[18] = molecular target: CRX (Homo sapiens, UniProt O43186 1-299); settings: protein: recombinant; tags: N-terminal GST; dsDNA, one strand shown
Chain of CRX (O43186 whole entry): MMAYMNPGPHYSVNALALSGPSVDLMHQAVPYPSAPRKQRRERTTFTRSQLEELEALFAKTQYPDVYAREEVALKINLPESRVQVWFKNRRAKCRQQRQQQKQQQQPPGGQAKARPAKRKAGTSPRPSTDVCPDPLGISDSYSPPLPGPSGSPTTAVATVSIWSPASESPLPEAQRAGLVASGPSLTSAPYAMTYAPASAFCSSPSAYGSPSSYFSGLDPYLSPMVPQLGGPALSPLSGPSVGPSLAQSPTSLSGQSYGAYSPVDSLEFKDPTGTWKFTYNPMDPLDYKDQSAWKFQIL
Summary of the method: as §1

[19] = molecular target: ETV1 (Homo sapiens, UniProt P50549 1-477); settings: protein: recombinant; tags: N-terminal GST; dsDNA, one strand shown
Chain of ETV1 (P50549 whole entry): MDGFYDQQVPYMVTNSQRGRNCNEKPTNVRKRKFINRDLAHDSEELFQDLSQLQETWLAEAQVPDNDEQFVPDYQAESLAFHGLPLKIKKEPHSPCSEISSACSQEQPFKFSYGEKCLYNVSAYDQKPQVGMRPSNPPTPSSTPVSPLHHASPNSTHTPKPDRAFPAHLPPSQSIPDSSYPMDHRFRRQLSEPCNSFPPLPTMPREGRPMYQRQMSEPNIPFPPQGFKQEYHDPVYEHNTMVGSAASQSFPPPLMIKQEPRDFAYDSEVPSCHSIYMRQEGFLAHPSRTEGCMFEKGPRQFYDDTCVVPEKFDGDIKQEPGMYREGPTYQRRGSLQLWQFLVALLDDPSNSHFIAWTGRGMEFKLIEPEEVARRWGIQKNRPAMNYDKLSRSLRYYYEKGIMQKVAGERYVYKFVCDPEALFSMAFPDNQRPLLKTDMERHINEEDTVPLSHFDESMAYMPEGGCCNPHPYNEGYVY
Summary of the method: as §1

In the case of GATCCT, the binding signal [1] is reported as 1.28 fold enrichment (6-mer frequency, TF over GST control), the binding signal [2] is reported as 1.2 fold enrichment (6-mer frequency, TF over GST control) and the binding signal [3] is reported as 1.3 fold enrichment (6-mer frequency, TF over GST control). For the same sequence, the binding signal [4] was 1.38 fold enrichment (6-mer frequency, TF over GST control), the binding signal [5] was 1.26 fold enrichment (6-mer frequency, TF over GST control) and the binding signal [6] was 1.28 fold enrichment (6-mer frequency, TF over GST control). For the same sequence, the binding signal [7] was 1.24 fold enrichment (6-mer frequency, TF over GST control), the binding signal [8] was 1.33 fold enrichment (6-mer frequency, TF over GST control) and the binding signal [9] was 1.31 fold enrichment (6-mer frequency, TF over GST control). For the same sequence, the binding signal [10] was 1.23 fold enrichment (6-mer frequency, TF over GST control), the binding signal [11] was 1.27 fold enrichment (6-mer frequency, TF over GST control) and the binding signal [12] was 1.41 fold enrichment (6-mer frequency, TF over GST control). For the same sequence, the binding signal [13] was 1.21 fold enrichment (6-mer frequency, TF over GST control), the binding signal [14] was 1.35 fold enrichment (6-mer frequency, TF over GST control) and the binding signal [15] was 1.24 fold enrichment (6-mer frequency, TF over GST control). For the same sequence, the binding signal [16] was 1.43 fold enrichment (6-mer frequency, TF over GST control), the binding signal [17] was 1.03 fold enrichment (6-mer frequency, TF over GST control) and the binding signal [18] was 1.66 fold enrichment (6-mer frequency, TF over GST control). The binding signal [19] was 1.34 fold enrichment (6-mer frequency, TF over GST control).
